Source: PubChem (The Scripps Research Institute Molecular Screening Center)
MsrA act: activates bovine MsrA enzyme; purified bovine MsrA, absorbance read-out; activation, % at 10.6 µM; 0.3% of 360,000 active; in the data active = activation above about 7.5%;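 note: 0% = vehicle and 100% = reference activator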
SMARCA2 activ: SMARCA2 function activation, primary screen; activation, % at 9.1 µM; AID 652017; MG213 cells, MMTV-luciferase reporter, dexamethasone, overnight; 1% of 370,000 active; in the data active = activation above about 7.8%;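 note: 0% = vehicle wells and 100% = reference activator wells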
proKLK7 act: activators of human kallikrein-7 zymogen | purified proKLK7, EDANS-DABCYL substrate fluorescence; 100% is mature enzyme control, 0% vehicle | 0.9% of 370,000 active | activation, % at 7 µM;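 active = activation above the mean of all tested compounds plus 3 SD, computed per campaign excluding outliers beyond control limits, cut at about 13% in these data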
Target sequence (P49862 whole entry, looked up): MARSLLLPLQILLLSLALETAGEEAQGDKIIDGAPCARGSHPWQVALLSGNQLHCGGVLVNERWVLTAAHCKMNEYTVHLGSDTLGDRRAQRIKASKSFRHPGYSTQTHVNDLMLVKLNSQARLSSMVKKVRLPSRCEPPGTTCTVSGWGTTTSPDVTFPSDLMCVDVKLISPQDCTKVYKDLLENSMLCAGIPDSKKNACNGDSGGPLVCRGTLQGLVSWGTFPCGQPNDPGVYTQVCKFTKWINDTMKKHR
MsrA inhibitor: inhibits bovine methionine sulfoxide reductase A; inhibition, % at 15.5 µM; purified bovine MsrA, absorbance read-out; 0.75% of 360,000 active; AID 651718; in the data active = inhibition above about 4.5%;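 note: 0% = vehicle wells with enzyme and 100% = reference inhibitor wells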
SMARCA2 conf: confirmation of SMARCA2 (BRM) function activators. shares compounds with SMARCA2 activ. MG213 cells, MMTV-luciferase with dexamethasone, luminescence, overnight; MG213 cells expressing E1A, Rb sequestered; DMSO wells 0%, reference activator 100%. activation, % at 9.1 µM. 30% of 3,500 active. AID 652260;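 active = activation above its plate's cutoff, the mean activation of tested wells plus 3 SD, cut at about 7.9% in these data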
GAL4-VP16 Luc: GAL4-VP16 reporter activation counter-screen. shares compounds with SMARCA2 activ. HEK293 GAL4-VP16 pG5luc reporter, luciferase luminescence; scaled: DMSO wells 0%, SAHA wells 100%. activation, % at 9.1 µM. 41% of 3,500 active. AID 686939;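 active = activation above the solvent-only control well mean plus 3 SD, averaged across control plates, cut at about 5.2% in these data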
Starred values were filed as active, the others as inactive; . = not tested or not shown. Most compounds without a hit are left out; they make up all but 2.8% or so of the library.

SMILES	MsrA act	SMARCA2 activ	proKLK7 act	MsrA inhibitor	SMARCA2 conf	GAL4-VP16 Luc
COc1ccccc1Cc1c(-c2ccccc2)nc2ccc(Cl)cn12	-9	11*	-2	1	3	4
Cc1ccc2[nH]c3c(c2c1)CN(C(=O)CN1CCSCC1)CC3	.	2	5	0	.	.
O=C(CSc1nnc(-c2cccnc2)n1-c1ccc(Cl)cc1)Nc1cccc2ccccc12	.	-5	0	.	.	.
COC(=O)[C@]12C[C@H](CC(=O)N3CCCCC3)C(=O)N(Cc3ccccc3)C1=C[C@H](C(C)C)O[C@@H]2C1CC1	.	-6	-1	0	.	.
C/C(=N\Nc1ccc(Cl)c(C(=O)O)c1)c1ccccn1	-3	13*	0	3	3	3
CC(C)C(=O)Nc1cccc(NC(=O)c2cc3ccccc3o2)c1	-3	9.4*	0	1	7	10*
Cc1cccc(-c2nnc(-c3ccc4ccccc4c3)o2)c1	-1	11*	1	-1	7	4
CCOC(=O)c1cc2c(=O)n3ccccc3nc2n(Cc2ccco2)c1=NC(=O)c1ccccc1OC	-11	-3	8	-1	.	.
CCOC(=O)c1ccc(CNCc2ccc(C)cc2)cc1	0	9.1*	0	-1	-2	0
CC1(C(=O)NS(=O)(=O)c2ccc(F)cc2F)CCN1C(=O)c1ccccc1 (stereo not given)	-1	0	0	0	.	.
O=C(CSc1nnc(-c2ccc(O)cc2)o1)Nc1ccccc1	-2	8.6*	0	-1	11*	8.1*
O=C(CSc1nc2ncccc2[nH]1)N1CCOCC1	.	-1	0	.	.	.
CCSc1nnc(NC(=O)/C=C/c2ccco2)s1	-8	10*	1	2	6	7.8*
NC(=O)c1ncc(C(F)(F)F)cc1Cl	-4	0	0	0	.	.
COCCn1c(=NC(=O)c2cc(Cl)sc2Cl)sc2cc(S(N)(=O)=O)ccc21	-6	1	-1	0	.	.
CCOc1ccc(/C=C/C(=O)c2ccccc2)cc1	-3	9.9*	-3	2	6	12*
COc1ccc(S(=O)(=O)N2CCN(C(=O)Cc3cccs3)CC2)cc1	-1	9.5*	-1	-1	0	1
COc1ccc(Cc2c(-c3ccccc3)nc3ccc(C)cn23)c(C)c1	.	9.2*	0	0	4	5
O=C(COC(=O)c1cccnc1SCC(=O)NCc1ccccc1)NCc1ccccc1	-5	9.1*	-1	1	7	2
COC(=O)[C@@]12C[C@@H](CC(=O)NCC3CCCCC3)C(=O)N(Cc3ccccc3)C1=CCC(C)(C)C2	.	-4	0	1	.	.
C/C(=N/N=C1/NC(=O)CC(C(=O)O)S1)c1ccccc1 (stereo not given)	3	0	-1	1	.	.
CN(CC(=O)NCc1ccncc1)S(=O)(=O)c1ccc(F)cc1	0	8.3*	0	-1	-2	0
COc1ccc(S(=O)(=O)N2CCCCCC2)c2ccccc12	.	-1	1	.	.	.
Cc1sc(NC(=O)c2ccc(Br)s2)c(C(N)=O)c1C	-5	9.1*	1	1	6	9.6*
Nc1ccc(Nc2nc(-c3ccncc3)cs2)cc1	-3	13*	0	1	11*	13*
SMILES	MsrA act	SMARCA2 activ	proKLK7 act	MsrA inhibitor	SMARCA2 conf	GAL4-VP16 Luc
COc1cccc(Cn2cc(COC(=O)NCCc3ccccc3)nn2)c1	.	-3	-1	.	.	.
O=C(Cc1ccc(F)cc1)N/N=C/c1ccc(-c2ccc(Cl)c(C(=O)O)c2)o1	-5	-2	0	3	.	.
O=C(N/N=C\c1ccccn1)c1ccccc1O	-9	13*	-1	3	-10	11*
N#Cc1ccc(/C=C\c2nccc3c2[nH]c2ccccc23)cc1	-1	9.9*	-38	2	10*	-2
CCCCCOc1ccc(N2C(=O)CC(N(O)c3ccccc3)C2=O)cc1 (stereo not given)	-10	-2	6	0	.	.
O=C(N/N=C/c1ccc(-c2cccc([N+](=O)[O-])c2)o1)c1cccs1	-5	6	0	1	.	.
O=C(NCC1CCCO1)c1sc2cc(Cl)ccc2c1Cl (stereo not given)	-2	10*	0	0	8.4*	9.4*
C=CCn1c(=O)c(C(=O)Nc2ccccc2S(N)(=O)=O)c(O)c2ccccc21	-4	11*	-1	1	16*	4
Cc1ccsc1C(=O)Nc1ccc(OCc2ccccc2)cc1	-2	8.6*	0	-1	5	6.6*
COC(=O)[C@]12C[C@H](CC(=O)NCCCCc3ccccc3)C(=O)N(Cc3ccccc3)C1=C[C@H](C1CCCC1)O[C@@H]2C	.	1	0	0	.	.
Cc1cc2nc(-c3cccnc3SCC(=O)NC(C)C)[nH]c2cc1C	-4	11*	1	0	8.4*	8.9*
COc1ccc2nc3oc(C(=O)N4CCC(C(N)=O)CC4)cc3cc2c1	-14	7	3	2	.	.
CC1CCN(c2ccc(C(=O)O)cc2NS(=O)(=O)c2ccccc2)CC1	.	-3	0	.	.	.
CCN(CC)S(=O)(=O)c1cc(NC(=O)C(C)N(C)CC(=O)Nc2c(C)cccc2C)ccc1C (stereo not given)	-10	9.2*	-1	0	-3	0
COc1ccc(/C=N\NC(=O)c2ccc(=O)[nH]n2)cc1O	-9	12*	0	3	-1	0
Cc1ccccc1N/C(SCc1cccc(Br)c1)=C(/C#N)C(N)=O	-3	9.7*	0	0	-4	1
COc1ccccc1N1CCN(C(=O)C2CCN(S(=O)(=O)c3ccc(F)cc3)CC2)CC1	3	8.8*	1	1	1	0
CC1(C(=O)NCc2ccco2)Cc2c(-c3ccc(C(N)=O)cc3)ccnc2O1 (stereo not given)	-1	-5	0	2	.	.
O=C(O)Cn1cc(/C=c2/sc3nc4ccccc4n3c2=O)c2ccccc21	0	10*	-1	0	3	8.8*
COc1ccc(C(=O)n2cnnc2N)cc1	-3	-1	-1	0	.	.
COc1ccc(/C=N/NC(=O)c2ccc(=O)[nH]n2)cc1OC	-5	4	0	3	.	.
COc1cc(Cl)ccc1OC1(C)CCN(Cc2cccc(OC)c2OC)C1 (stereo not given)	-4	-2	0	-1	.	.
Cc1ccccc1CN1C[C@H]2CON(C)[C@H]2C[C@H]1c1cccc(Br)c1	0	-3	0	0	.	.
CCCn1cnnc1CNC(=O)[C@@H](Cc1ccccc1)NC(=O)[C@H]1O[C@@H](n2ccc(=O)[nH]c2=O)[C@H](O)[C@@H]1O	.	2	0	0	.	.
